Screening results as filed in PubChem.
Tau fibril ThT: tau fibrillization inhibition (ThT binding). P10636. Potency, µM (series often up to 57.4 µM), most hits filed as inhibitors. AID 1460. 2.1% of 270,000 active. recombinant tau K18 P301L, heparin-induced fibrillization, ThT fluorescence; further: nearly all actives have a fitted effect of over 55% in size
Target sequence (P10636 561-689 P618L limits assumed): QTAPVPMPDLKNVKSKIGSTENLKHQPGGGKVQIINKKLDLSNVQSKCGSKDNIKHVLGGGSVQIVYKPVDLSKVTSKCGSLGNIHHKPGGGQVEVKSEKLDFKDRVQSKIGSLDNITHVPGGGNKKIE
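ThT emission at 510 nm, taken 1 hr after adding 30 uM dye, quantifies aggregates formed when 20 uM heparin acts on human tau K18 P301L for 6 hr at 37 C.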
Tau fluor counter: counter-screen for tau fibril formation inhibitors | tau K18 P301L Alexa594 fluorescence, heparin fibrillization | Potency, µM (highest dose often 57.7 µM) | 0.93% of 280,000 active; further: nearly all actives have a fitted effect of over 55% in size
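Human tau K18 P301L (15 uM unlabeled, 0.24 uM Alexa 594-labeled) in 100 mM sodium acetate pH 7 with 20 uM heparin, 6 hr at 37 C. ThT 30 uM added, 1 hr ambient; Alexa 594 FP and total fluorescence read at 555/632 nm.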
RGS12 GoLoco inh: RGS12 GoLoco-Gai1 interaction inhibition. P63096. Gai1:RGS12 GoLoco peptide FP, rhodamine, 10 min. Potency, µM (titrated, usually from 61.6 µM), hits mostly inhibitors. 0.44% of 230,000 active; active means well fitted inhibition curve with a large enough effect, not every such curve was filed as active; inactive means no such curve, though single readings can be large or run the other way; further: nearly all actives have a fitted effect of over 30% in size
Target sequence (P63096 whole entry, looked up): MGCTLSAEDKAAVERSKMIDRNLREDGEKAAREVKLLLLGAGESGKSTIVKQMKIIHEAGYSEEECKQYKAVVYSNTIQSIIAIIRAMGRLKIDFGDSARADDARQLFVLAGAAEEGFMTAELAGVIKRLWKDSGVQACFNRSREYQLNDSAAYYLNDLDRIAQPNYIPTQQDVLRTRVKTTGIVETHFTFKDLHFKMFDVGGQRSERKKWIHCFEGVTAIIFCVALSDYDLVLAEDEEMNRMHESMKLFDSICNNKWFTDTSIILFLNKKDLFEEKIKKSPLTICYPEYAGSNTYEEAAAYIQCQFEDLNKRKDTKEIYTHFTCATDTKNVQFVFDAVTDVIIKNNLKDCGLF
Tau FP inhib: tau fibrillization inhibition (FP) | P10636 | K18 P301L tau heparin fibrillization, Alexa594 FP, 6 h | Potency, µM (doses to about 57.7 µM), usual class: inhibitors | 0.39% of 280,000 active | AID 1468; further: nearly all actives have a fitted effect of over 55% in size
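Quantitative HTS format: compounds meet 15 uM recombinant K18 P301L tau and Alexa 594-tau tracer in 100 mM sodium acetate pH 7; 20 uM heparin triggers fibrillization at 37 C over 6 hr; FP gives the signal.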
JMJD2E inh: blocks human JMJD2E demethylase activity; JMJD2E catalytic domain, FDH-coupled NADH fluorescence (FDH is formaldehyde dehydrogenase); Potency, µM (series often up to 57.1 µM), actives largely listed as inhibitors; 1.6% of 230,000 active; AID 2147; active means well fitted inhibition curve with a large enough effect, not every such curve was filed as active; inconclusive means small, poorly fitted or top-dose-only effect, or another doubt; inactive means no such curve, though single readings can be large or run the other way; further: nearly all actives have a fitted effect of over 50% in size
Hits are given with their value; – = inactive; ? = inconclusive; · = not tested or not shown; [ ] = another dose, or the depositor's remark. Sampled rows, rich in hits. Any-hit rate of the full collection: about 3.4%. Unless noted, the call rests on the fitted dose curve; in most records, active means well fitted curve in the direction sought with a large enough effect; inconclusive means small, poorly fitted or top-dose-only effect, or another doubt; inactive means no such curve, though single readings can be large; an effect the other way counts as inactive or inconclusive.

SMILES | Tau fibril ThT | Tau fluor counter | RGS12 GoLoco inh | Tau FP inhib | JMJD2E inh
COc1cc2cccc(OC)c(=O)c2c(O)c1OC | ? | – | – | – | –
COc1ccc(NC(=O)Cn2c(SCc3ccc(C)cc3)nc3cccnc32)c(OC)c1 | – | – | · | – | ·
Cc1cc(C=C2C(=O)c3ccccc3C2=O)c(C)n1-c1ccc(Cl)cc1 | ? | – | – | – | –
COc1ccc(CCNC(=O)CCc2c(C)nc3c(c(C)nn3-c3ccccc3)c2C)c(OC)c1 | – | – | · | – | ·
CCn1c(=O)c2sccc2n2c(CCC(=O)Nc3ccc(C(C)C)cc3)nnc12 | – | – | · | – | ·
CCOc1cc(/C=C2\C(=O)N(c3nc(-c4ccc(Br)cc4)cs3)N=C2c2ccccc2)ccc1O | 11µM | ? | – | ? | –
COc1cc2c(cc1OC)Cc1cc(OC)c(OC)cc1Cc1cc(OC)c(OC)cc1C2 | ? | – | – | – | –
COc1cccc(C2=NN(S(C)(=O)=O)C(c3cn(-c4ccccc4)nc3-c3cccs3)C2)c1 (stereo not drawn) | – | – | · | ? | ·
O=C(OCC1OC(OC(=O)c2cc(O)c(O)c(OC(=O)c3cc(O)c(O)c(O)c3)c2)[C@@H](OC(=O)c2cc(O)c(O)c(OC(=O)c3cc(O)c(O)c(O)c3)c2)C(OC(=O)c2cc(O)c(O)c(OC(=O)c3cc(O)c(O)c(O)c3)c2)C1OC(=O)c1cc(O)c(O)c(OC(=O)c2cc(O)c(O)c(O)c2)c1)c1cc(O)c(O)c(OC(=O)c2cc(O)c(O)c(O)c2)c1 (stereo partly drawn) | 1.3µM | 0.5µM[quencher] | – | ? | 0.28µM
CC1=CC(C)(C)Nc2cc(C)c(C)cc21 | ? | – | – | – | 11.2µM
CC1=NN(Cc2ccccc2)C(=O)/C1=C\c1ccc(N(C)C)cc1 | 20µM | – | – | – | –
Oc1ccc(C2CNCCc3c2cc(O)c(O)c3Cl)cc1 (stereo not drawn) | ? | – | – | – | ?
Cc1ccccc1OCC(=O)Nc1ccc2nc(SCCOc3ccccc3)sc2c1 | ? | – | · | – | ·
COC1=C(N)C(=O)c2nc(-c3nc(C(=O)O)c(C)c(-c4ccc(OC)c(OC)c4O)c3N)ccc2C1=O | 15.8µM | ? | – | ? | –
COc1ccccc1CC(=O)Nc1ccc2nc(Nc3cccc(C(F)(F)F)c3)cc(C)c2c1 | – | 6.3µM[quencher] | · | – | ·
COc1ccc(Cl)cc1Nc1nc(-c2sc(NC(=O)CC(C)C)nc2C)cs1 | ? | ? | – | – | ?
CC(=O)c1cc(NC(=O)c2ccccc2)c(=O)oc1C | 28.2µM | – | – | ? | ?
Brc1ccc2nc(SCCOc3ccccc3)[nH]c2c1 | ? | 14.1µM[quencher] | · | 28.2µM | ·
Cc1c(C(=O)O)c(O)cc2c1C(=O)c1c(O)c([C@H]3O[C@H](CO)[C@@H](O)[C@H](O)[C@H]3O)c(O)c(O)c1C2=O | ? | ? | – | – | 7.94µM
CCN1C(=O)/C(=C/N(C(C)=O)c2ccccc2)N(c2ccccc2)C1=S | ? | – | – | – | –
CCCNC(=O)c1ccc2c(c1)N=C(C)c1c(C)ccc(C)c1S2 | – | – | · | – | ·
Cc1ccccc1-c1noc(-c2ccc(N3CCN(c4ccccc4)CC3)c([N+](=O)[O-])c2)n1 | – | – | · | ? | ·
O=C(O)c1cc(N/N=C/c2ccc(N3CCOCC3)s2)ccc1Cl | 11.2µM | ? | – | ? | ?
COc1ccc(OC)c(NS(=O)(=O)c2ccc3[nH]c4c(c3c2)CCCCC4)c1 | – | 11µM[quencher] | · | – | ·
Cc1ccc(C2C(=O)N(C3CCCCCC3)CC(=O)N2CCC2=CCCCC2)cc1 (stereo not drawn) | – | – | · | – | ·
SMILES | Tau fibril ThT | Tau fluor counter | RGS12 GoLoco inh | Tau FP inhib | JMJD2E inh
COC(=O)c1ccc(OCC2c3cc(OC)c(OC)cc3CCN2C(=O)c2cccc(C)c2)cc1 (stereo not drawn) | – | – | · | – | ·
O=C(CSc1nnc(-c2ccccc2)o1)c1nnc(-c2ccccc2)o1 | 16µM | ? | – | ? | ?
CCCCN(CCCC)C(=O)CN(C)S(=O)(=O)c1ccc2c(c1)c(=O)n(C)c(=O)n2C | – | – | · | – | ·
Cc1cccc(NC(=O)CSc2nc3ccc(NC(=O)c4ccco4)cc3s2)c1 | – | ? | · | ? | ·
CC(=C1C(=O)c2ccccc2C1=O)N1CCC(C(N)=O)(N2CCCCC2)CC1 | 31.6µM | – | – | – | ?
CCOC(=O)c1sc(NC(=O)CSc2nc(C)cc(C)c2C#N)c(C#N)c1C | – | – | – | – | –
COc1cc(/C=C2/CCc3ccccc3C2=O)cc(OC)c1OC | ? | – | – | – | –
Cc1ccc(S(=O)(=O)c2cnc(SCC(=O)Nc3cccc(Cl)c3)nc2N)cc1C | – | ? | · | ? | ·
O=C(CSc1nc2ccccc2s1)N1N=C(c2cccs2)CC1c1ccc(F)cc1 (stereo not drawn) | – | – | – | – | ?
Cc1sc2ncnc(N/N=C/c3ccccc3O)c2c1C | ? | ? | – | ? | 25.1µM
O=c1cnnc(N/N=C/c2ccccn2)[nH]1 | · | – | – | – | 3.55µM
Cc1ccc2cc(N)ccc2n1 | – | – | – | – | 31.6µM
Nc1c(C(=O)O)ccc2c1C(=O)c1ccccc1C2=O | 10µM | – | – | – | –
Cc1ccc(OCC(=O)N/N=C\c2ccc(-c3cccc(C(=O)O)c3)o2)c(C)c1 | 7.94µM | – | – | – | –
COc1ccc(O)c(-c2cc(-c3cccc(Br)c3)n[nH]2)c1 | ? | 14µM[quencher] | – | – | –
COc1cc2c(C(=O)N3CCN(c4cccc(C)c4)C(C)C3)cn(CC(C)C)c(=O)c2cc1OC (stereo not drawn) | – | – | · | – | ·
Cc1nn(-c2ccccc2)c2sc(C(=O)Nc3cccc(Cl)c3)cc12 | ? | ? | · | 3.16µM | ·
CCOc1c(OC(C)=O)ccc(/C=C/c2ccc3cccc(OC)c3n2)c1[N+](=O)[O-] | 5.62µM | ? | – | ? | –
COc1cc(/C=C2\CC/C(=C\c3cc(OC)c(OC)c(OC)c3)C2=O)cc(OC)c1OC | – | – | – | – | –
CCOc1cc2[nH]c(=O)n(CCCCC(=O)N3CCN(c4ccc(OC)cc4)CC3)c(=O)c2cc1OCC | – | – | · | – | ·
CC(=O)c1c(C)[nH]c(C(=O)Nc2cccc(S(=O)(=O)N(C)c3ccccc3)c2)c1C | – | 14.1µM[quencher] | – | 28.2µM | ?
COc1cccc(/C=N/NC(=O)CNC(=O)COc2ccccc2)c1O | – | – | – | – | 8.9µM
O=C(O)c1ccc2cccc(O)c2n1 | – | – | – | – | –
COc1cccc(/C=N/NC(=O)C(=O)NCc2cccnc2)c1OC | – | – | – | – | –
O=C(CSc1cccc[n+]1[O-])c1cc2ccccc2o1 | – | – | – | – | 32µM
SMILES | Tau fibril ThT | Tau fluor counter | RGS12 GoLoco inh | Tau FP inhib | JMJD2E inh
Cc1oc(=O)c(NC(=O)c2ccc(Cl)cc2)cc1C(=O)c1ccccc1 | 17.8µM | – | – | ? | ?
Cc1nc(-c2ccccc2)c(-c2ccccc2)[nH]1 | – | – | – | – | ?
COc1ccccc1NS(=O)(=O)c1cccc(NC(=O)c2[nH]c(C)c(C(C)=O)c2C)c1 | – | ? | – | ? | –
COc1ccc(/C=C2\CCCC(C(=O)C(F)(F)F)=C2O)cc1OC | 15.8µM | – | – | ? | 25.1µM
CN(C)S(=O)(=O)Oc1cccc(C(=O)Nc2cccc(Cl)c2)c1 | – | ? | – | ? | –
COc1cc(-c2nc(-c3ccccc3)c(-c3ccc(Br)cc3)[nH]2)cc(OC)c1O | ? | 11µM[quencher] | · | – | ·
CCOc1ccc(NC(=S)/C(=C(\[O-])c2ccc(C)c([N+](=O)[O-])c2)[n+]2ccccc2)cc1 | 25.1µM | – | – | – | –
Cc1ccc(/C=c2\s/c(=C(/C#N)C(=O)N3CCCC3)n(Cc3ccco3)c2=O)s1 | 15.8µM | ? | – | – | –
CC(=O)Nc1ccc2nc(SCCOc3ccccc3)sc2c1 | – | ? | · | ? | ·
COc1ccc(N2CCN(CCCNC(=O)c3nnc(Cc4ccc(F)cc4)o3)CC2)cc1 | ? | – | · | – | ·
